Screening results as filed in PubChem BioAssay.
Only a selection was taken, and hits are over-represented in it overall.
DUX4 inh – DUX4-mediated transcription inhibition | activity change, negative = inhibition, % (concentration not given with the values) | hit rate 0.8% among 37,000 | 293T-iDUX4 ZSCAN4-Gaussia luciferase reporter, 24 h; active compounds read low;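 active = mean inhibition of at least 10% in the main channel, exceeding the control channel by a set limit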;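 also: 0% = median of neutral control wells and -100% = median of positive control wells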
* hit, by the source's call; ! = not active in a repeat.

Results for COC(=O)C[C@H]1CC[C@@H]2[C@H](COc3ccc(NC(=O)c4ccccc4F)cc3C(=O)N2C)O1 ?
DUX4 inh: 2.5

How did CN(C)C(=O)c1cccc(-c2ccc(C3[C@@H]4CN(Cc5cocn5)C[C@H]3N4)cc2)c1 (some centres not stated) do in these assays?
DUX4 inh: 10.3

How did COc1ccc(C#Cc2ccc([C@@H]3[C@@H](CO)N4CCCCN(C)C[C@H]34)cc2)cc1 do in these assays?
DUX4 inh: -7.0

What do the screens show for `COc1ccc(C#Cc2ccc([C@H]3[C@@H](CO)N4CCCCN(Cc5ccncc5)C[C@H]34)cc2)cc1`?
DUX4 inh: -32.2*

Results for COCC(=O)N1CC[C@@H]2[C@@H](CO)Nc3ccc(C#Cc4ccc(F)cc4)cc3[C@@H]21 ?
DUX4 inh: 14.8

What do the screens show for `O=C(C[C@@H]1C=C[C@H](NS(=O)(=O)c2ccc(F)cc2)[C@@H](CO)O1)NCc1ccncn1`?
DUX4 inh: 5.4

How did COc1ccc2c3c(n(C)c2c1)[C@@H](CO)N(S(C)(=O)=O)CC31CN(C(=O)C2CC2)C1 do in these assays?
DUX4 inh: 19.4

What do the screens show for `CCNC(=O)C[C@@H]1CC[C@@H]2[C@H](COC[C@H](O)CN2Cc2ccccc2F)O1`?
DUX4 inh: 8.8

Results for OC[C@@H]1[C@H](c2ccc(C#CC3(O)CCCC3)cc2)[C@H]2CN(Cc3ccncc3)CCCCN12 ?
DUX4 inh: 2.5

How did CNC[C@H]1Oc2ccc(NC(=O)Nc3ccc(C(F)(F)F)cc3)cc2CC(=O)N([C@H](C)CO)C[C@H]1C do in these assays?
DUX4 inh: -0.8

Results for COc1cccc(S(=O)(=O)N2C[C@H](O)COC[C@H]3O[C@H](CC(=O)N4CCN(C)CC4)CC[C@@H]32)c1 ?
DUX4 inh: 15.3

What do the screens show for `CCC(=O)N1CCCCN2[C@@H](CO)[C@H](c3ccc(/C=C/c4ccccc4)cc3)[C@@H]2C1`?
DUX4 inh: -16.2*

How did O=S(=O)(c1ccccc1)N1C[C@@H]2N[C@H](C1)C2c1ccc(-c2cccnc2)cc1 (some centres not stated) do in these assays?
DUX4 inh: -12.6*!

Results for CCNC(=O)C[C@@H]1CC[C@@H]2[C@@H](COc3ccc(NC(=O)C4CCCCC4)cc3C(=O)N2C)O1 ?
DUX4 inh: -5.8

What do the screens show for `Cc1ccccc1CN(C)C[C@H]1OCc2cnnn2CCCC(=O)N([C@H](C)CO)C[C@@H]1C`?
DUX4 inh: -3.2

What do the screens show for `O=C(C[C@H]1CC[C@@H]2[C@H](COC[C@@H](O)CN2Cc2ccc3c(c2)OCO3)O1)N1CCOCC1`?
DUX4 inh: 7.9

What do the screens show for `COc1ccc2c3c([nH]c2c1)[C@@H](CO)N(C(=O)c1cccnc1)CC31CCN(Cc2cccnc2)CC1`?
DUX4 inh: 16.7

How did CN1c2ccc(Br)cc2[C@@H]2[C@@H](CCN2C(=O)Nc2cc(F)ccc2F)[C@@H]1CO do in these assays?
DUX4 inh: -9.8

What do the screens show for `COc1cccc(CN2[C@@H](CO)[C@H](c3ccccc3)C23CN(Cc2ccccc2OC)C3)c1`?
DUX4 inh: -44.5*

Results for CCCC#Cc1ccc([C@H]2[C@H](CO)N3C(=O)CN(C(=O)Nc4cccc(F)c4)C[C@@H]23)cc1 ?
DUX4 inh: -69.3*

What do the screens show for `COc1ccc(CN2CC3(C2)CN(Cc2ccc4c(c2)OCO4)[C@H](CO)c2[nH]c4cc(OC)ccc4c23)cc1`?
DUX4 inh: -57.8*

How did COc1ccccc1CNC(=O)C[C@@H]1C[C@H]2c3cc(NC(=O)Nc4ccccc4F)ccc3O[C@H]2[C@H](CO)O1 do in these assays?
DUX4 inh: -8.9

What do the screens show for `CO[C@H]1CN(C)C(=O)c2ccc(NC(=O)C3CCOCC3)cc2OC[C@H](C)N(C(=O)c2ccccc2)C[C@@H]1C`?
DUX4 inh: 4.8

What do the screens show for `CCC(=O)NC[C@@H]1[C@@H](c2ccccc2)[C@H](CO)N1C(=O)C1CCC1`?
DUX4 inh: -4.3

What do the screens show for `C/C=C/c1ccc([C@@H]2[C@H](CO)N(CCC(F)(F)F)C23CN(C(C)=O)C3)cc1`?
DUX4 inh: -2.5

Results for CCNC(=O)[C@@H]1[C@@H](CO)[C@@H]2Cn3c(ccc(-c4cccc(F)c4)c3=O)[C@H]1N2C(C)=O ?
DUX4 inh: -3.8

Results for C[C@H](CO)N1C[C@H](C)[C@@H](CN(C)Cc2cccc(O)c2)OCc2ccccc2-c2ccccc2C1=O ?
DUX4 inh: -0.1

What do the screens show for `CCCNC(=O)N1C[C@H]2[C@@H](c3ccccc31)[C@@H](CO)N2C(=O)Nc1ccccc1`?
DUX4 inh: 0.9

What do the screens show for `CCC(=O)N1[C@@H]2c3cccc(=O)n3C[C@@H]2[C@@H](CO)[C@@H]1C(=O)N[C@H](C)c1ccccc1`?
DUX4 inh: -3.4

Results for CCCNC(=O)N1CC2(CN(Cc3ccc(F)cc3)C2)c2c([nH]c3cc(OC)ccc23)[C@@H]1CO ?
DUX4 inh: -37.4*

How did OC[C@H]1[C@H](c2ccc(-c3ccccc3F)cc2)[C@@H]2CN(Cc3ccncc3)CCCCN12 do in these assays?
DUX4 inh: 1.6

How did Cc1cccc(-c2ccc([C@@H]3[C@@H](CO)N4CCCCN(CCC(F)(F)F)C[C@H]34)cc2)c1 do in these assays?
DUX4 inh: 14.3

What do the screens show for `COc1ccc2c3c([nH]c2c1)[C@H](CO)N(C(C)=O)CC31CCN(Cc2ccccc2Cl)CC1`?
DUX4 inh: -8.1

How did COc1ccc(S(=O)(=O)N2[C@@H]3CNC[C@H]2C3c2ccc(-c3ccccc3F)cc2)cc1 (some centres not stated) do in these assays?
DUX4 inh: 4.0

How did COc1cccc(-c2ccc3n(c2=O)C[C@@H]2[C@@H](CO)[C@H](C(=O)NCC4CC4)N(C(C)=O)[C@H]32)c1 do in these assays?
DUX4 inh: 3.9

Results for COc1cccc(-c2ccc(C3[C@@H]4CN(S(=O)(=O)c5ccccc5)C[C@H]3N4)cc2)c1 (some centres not stated) ?
DUX4 inh: -20.4*

How did N#Cc1ccc(-c2ccc(C3[C@H]4CNC[C@@H]3N4C(=O)Nc3ccccc3F)cc2)cc1 (some centres not stated) do in these assays?
DUX4 inh: -3.3

What do the screens show for `O=C1CNC[C@H]2[C@@H](c3ccc(C#CC4CCCCC4)cc3)[C@H](CO)N12`?
DUX4 inh: 16.2

How did C[C@H](O)C#Cc1cnc2c(c1)C(=O)N([C@H](C)CO)C[C@H](C)[C@H](CN(C)C(=O)CN1CCOCC1)O2 do in these assays?
DUX4 inh: 0.0

What do the screens show for `O=C(C[C@H]1C[C@@H]2c3cc(NC(=O)Nc4ccccc4F)ccc3O[C@@H]2[C@H](CO)O1)NCc1cc(F)ccc1F`?
DUX4 inh: 0.5

What do the screens show for `N#Cc1cccc(-c2ccc(C3[C@@H]4CN(S(=O)(=O)Cc5ccccc5)C[C@H]3N4)cc2)c1` (some centres not stated)?
DUX4 inh: -40.8*

What do the screens show for `C[C@H]1CN([C@@H](C)CO)C(=O)c2cccc(N(C)C)c2O[C@H]1CN(C)C(=O)NC1CCCCC1`?
DUX4 inh: -1.0

Results for CN(C)C(=O)c1ccc(-c2ccc([C@H]3[C@@H](CO)N4CCCCN(CCC(F)(F)F)C[C@@H]34)cc2)cc1 ?
DUX4 inh: 5.9

Results for C[C@@H]1CN([C@@H](C)CO)C(=O)c2c(c3ccccc3n2C)-c2ccccc2CO[C@@H]1CN(C)S(=O)(=O)c1cccc(C#N)c1 ?
DUX4 inh: -24.5*

What do the screens show for `COc1ccc(NC(=O)N2CCCCN3[C@H](CO)[C@@H](c4ccc(C#CCC(C)C)cc4)[C@@H]3C2)cc1`?
DUX4 inh: -17.3*
